Results taken from PubChem BioAssay (Tox21).
Where “and” joins values, the source holds several entries; their conditions need not be identical. Equal entries are not always repeated. Results filed as inconclusive are left out. Where a call stands in place of a potency, no number is given. Some structures have more than one record in an assay (separate samples or runs), and their calls can disagree. Calls of active or inactive are those of the source. Unless noted, calls come from the whole dose curve; as a rule, active = well fitted curve in the direction sought with a large enough effect in the repeat runs; inconclusive = weak or mixed curves; inactive = no such curve, though single readings can be large; an effect the other way counts as inactive or inconclusive.

How the values were obtained:
[1] = qHTS assay to identify aromatase inhibitors - cell viability counter screen (AID 743084);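 note: cells stimulated with testosterone during compound exposure; nearly all actives have a fitted effect of over 55% in size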; note: potency is the fitted concentration of half-maximal effect
[2] = molecular target: Aryl hydrocarbon receptor (Homo sapiens) (UniProt P35869); assay: qHTS assay to identify small molecule that activate the aryl hydrocarbon receptor (AhR) signaling pathway (AID 743085); note: nearly all actives have a fitted effect of over 15% in size; note: potency is the fitted concentration of half-maximal effect;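 for activation: HG2L7.5c1 human HepG2 liver cells with stably integrated DRE-driven firefly reporter; series mostly up to about 70 µM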
Outline: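 Luminescence (ONE-Glo) from a dioxin-responsive-element luciferase reporter in HG2L7.5c1 HepG2 cells after 24 hr compound exposure at 37C; viability measured by CellTiter-Fluor fluorescence beforehand.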

[3] = qHTS assay to identify small molecule that activate the aryl hydrocarbon receptor (AhR) signaling pathway - cell viability counter screen (AID 743086); note: nearly all actives have a fitted effect of over 45% in size; note: potency is the fitted concentration of half-maximal effect
Outline: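 HepG2-AhR-luc (HG2L7.5c1) cells, 4000/well, were preincubated 5 h at 37C, exposed to compound in qHTS format for 24 hr at 37C, then given CellTiter-Fluor for 30 min; viability was read as fluorescence in the reporter wells.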

[4] = molecular target: Peroxisome proliferator-activated receptor gamma (Homo sapiens) (UniProt P37231); assay: qHTS assay to identify small molecule agonists of the peroxisome proliferator-activated receptor gamma (PPARg) signaling pathway (AID 743094; active = well fitted activation curve with a large enough effect in the signal ratio in the repeat runs, not every such curve was filed as active; the % refers to the signal ratio)
Outline: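 Quantitative HTS agonist mode: stable HEK293H line with UAS-beta-lactamase reporter under PPARg control, 17 h compound exposure at 37C, fluorescence after 1 h FRET substrate loading at room temperature.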

[5] = molecular target: Peroxisome proliferator-activated receptor gamma (Homo sapiens) (UniProt P37231); assay: qHTS assay to identify small molecule antagonists of the peroxisome proliferator-activated receptor gamma (PPARg) signaling pathway (AID 743191; calls by dose curve; note: nearly all actives have a fitted effect of over 30% in size; note: potency is the fitted concentration of half-maximal effect)
Outline: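 GeneBLAzer PPARg UAS-bla HEK293H cells carrying a UAS-driven beta-lactamase reporter were plated at 3000 cells/well, preincubated 5 h at 37C, then given compound for 17 h at 37C; LiveBLAzer B/G FRET substrate was read after 1 h at room temperature.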

[6] = qHTS assay to identify small molecule antagonists of the peroxisome proliferator-activated receptor gamma (PPARg) signaling pathway - cell viability counter screen (AID 743194); note: nearly all actives have a fitted effect of over 55% in size
Outline: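 PPARg-UAS-bla HEK293H cells were plated, rested 5 h at 37 C, then treated with compounds plus rosiglitazone (50 nM final) for 17 h at 37 C; viability was then read by CellTiter-Glo luminescence after 30 min at room temperature.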

[7] = qHTS assay for small molecule agonists of the antioxidant response element (ARE) signaling pathway (AID 743202; active = well fitted activation curve with a large enough effect in the signal ratio in the repeat runs, not every such curve was filed as active; the % refers to the signal ratio; note: potency is the fitted concentration of half-maximal effect)
Outline: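 Read-out: LiveBLAzer B/G FRET substrate fluorescence after 2 h at room temperature, following 16 h compound treatment at 37 C of HepG2 cells carrying an ARE-driven beta-lactamase reporter.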

[8] = qHTS assay for small molecule agonists of the antioxidant response element (ARE) signaling pathway - cell viability counter screen (AID 743203; calls by dose curve; note: nearly all actives have a fitted effect of over 55% in size; note: potency is the fitted concentration of half-maximal effect)
Outline: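 Seeded at 2,000 cells/well, ARE-bla HepG2 cells were incubated 5 hrs before compound addition. After 16 hrs of treatment at 37C with 5% CO2, CellTiter-Glo reagent was added and luminescence read 30 min later.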

[9] = qHTS assay for small molecule activators of the heat shock response signaling pathway - cell viability counter screen (AID 743209); note: nearly all actives have a fitted effect of over 50% in size; note: potency is the fitted concentration of half-maximal effect
Outline: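 First, HSE-bla HeLa cells were seeded at 1500 cells/well and kept overnight at 37 C. Next, compounds were pinned in and incubated 5 h. After the FRET substrate step, CellTiter-Glo was added and luminescence read 30 min later.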

[10] = qHTS assay for small molecule activators of the heat shock response signaling pathway (AID 743210; active = well fitted activation curve with a large enough effect in the signal ratio in the repeat runs, with a control signal flat, not every such curve was filed as active; the % refers to the signal ratio; note: series mostly up to about 63 µM)
Outline: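 HSE-bla HeLa cells (beta-lactamase reporter under heat shock response elements) were exposed to compounds for 5 h at 37 C, then loaded with LiveBLAzer B/G FRET substrate for 2.5 h at room temperature before fluorescence reading.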

Sequence of Aryl hydrocarbon receptor (Homo sapiens) (P35869 whole entry, looked up): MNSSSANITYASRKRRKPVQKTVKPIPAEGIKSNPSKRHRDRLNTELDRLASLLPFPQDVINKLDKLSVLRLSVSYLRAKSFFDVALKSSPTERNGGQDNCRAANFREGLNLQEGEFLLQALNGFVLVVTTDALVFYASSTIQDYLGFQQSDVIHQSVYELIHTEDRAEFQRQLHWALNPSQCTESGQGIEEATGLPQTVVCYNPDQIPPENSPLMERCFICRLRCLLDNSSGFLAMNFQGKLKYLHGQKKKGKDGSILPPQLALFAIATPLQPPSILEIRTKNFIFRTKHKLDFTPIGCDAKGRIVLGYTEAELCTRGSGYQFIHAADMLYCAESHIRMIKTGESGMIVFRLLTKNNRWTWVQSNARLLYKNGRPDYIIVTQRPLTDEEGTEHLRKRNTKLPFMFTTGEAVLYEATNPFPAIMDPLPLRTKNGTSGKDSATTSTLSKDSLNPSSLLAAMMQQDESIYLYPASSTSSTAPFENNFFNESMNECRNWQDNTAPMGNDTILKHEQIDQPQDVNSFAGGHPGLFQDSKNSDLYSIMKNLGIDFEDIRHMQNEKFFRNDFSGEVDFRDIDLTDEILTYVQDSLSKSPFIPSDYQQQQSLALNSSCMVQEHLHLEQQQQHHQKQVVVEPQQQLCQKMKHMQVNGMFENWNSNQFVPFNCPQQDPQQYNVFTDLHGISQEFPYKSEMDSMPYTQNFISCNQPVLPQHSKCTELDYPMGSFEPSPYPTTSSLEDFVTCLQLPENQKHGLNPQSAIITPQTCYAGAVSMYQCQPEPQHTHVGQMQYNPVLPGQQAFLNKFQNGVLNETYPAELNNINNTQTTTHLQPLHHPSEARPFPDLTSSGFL
Sequence of Peroxisome proliferator-activated receptor gamma (Homo sapiens) (P37231 whole entry, looked up): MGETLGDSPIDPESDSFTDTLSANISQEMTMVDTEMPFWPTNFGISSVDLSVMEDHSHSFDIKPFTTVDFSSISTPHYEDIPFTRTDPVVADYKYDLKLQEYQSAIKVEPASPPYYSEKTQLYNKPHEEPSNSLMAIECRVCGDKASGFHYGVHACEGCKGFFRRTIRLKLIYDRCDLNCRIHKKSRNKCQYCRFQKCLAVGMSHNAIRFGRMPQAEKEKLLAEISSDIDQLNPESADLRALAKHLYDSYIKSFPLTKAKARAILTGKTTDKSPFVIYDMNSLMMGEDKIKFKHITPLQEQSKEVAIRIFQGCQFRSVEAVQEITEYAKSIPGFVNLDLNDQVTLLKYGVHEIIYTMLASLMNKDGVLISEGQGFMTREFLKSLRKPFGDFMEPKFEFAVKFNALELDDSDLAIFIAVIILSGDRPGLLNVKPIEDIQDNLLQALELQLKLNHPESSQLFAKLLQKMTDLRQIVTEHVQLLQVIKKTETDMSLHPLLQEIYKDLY

SMILES | Potency [1] | Potency [2] | Potency [3] | Potency [4] | Potency [5] | Potency [6] | Potency [7] | Potency [8] | Potency [9] | Potency [10]
CCCCCCCCCCCO | inactive and 27.3 µM (active) | inactive | inactive | inactive | inactive | inactive | inactive | inactive and 61.1 µM (active) | inactive and 43.6 µM (active) | 
c1cc(-c2ccncc2)ccn1 | inactive | inactive | inactive | inactive | inactive | inactive |  | inactive | inactive | inactive
O=C1c2cccc(O)c2C(=O)c2c(O)cccc21 | inactive | inactive | inactive | inactive | inactive | inactive |  | inactive | inactive | inactive
CC1=CC2C3CC(C=C3C)C2C1 (centres undefined) | inactive | inactive | inactive | inactive | inactive | inactive | inactive and 27.3 µM (active) | inactive | inactive | inactive
CC(C)OB(OC(C)C)OC(C)C | inactive | inactive | inactive | inactive | inactive | inactive | inactive | inactive | inactive | inactive
CCCCOCCOCCO | inactive | inactive | inactive | inactive | inactive | inactive | inactive | inactive | inactive | inactive
CCC(C)OC(=O)c1ccc(O)cc1 (centres undefined) | inactive | inactive | inactive | inactive | inactive | inactive | inactive | inactive | inactive | inactive
CCCCNS(=O)(=O)c1ccccc1 | inactive | inactive | inactive | inactive | inactive | inactive | inactive | inactive | inactive | inactive
OC(CCl)CCl | inactive | inactive | inactive | inactive | inactive | inactive | inactive | inactive | inactive | inactive
CCCCC(CC)COP(=O)(OCC(CC)CCCC)OCC(CC)CCCC (centres undefined) | inactive | inactive | inactive | inactive | inactive | inactive | inactive | inactive | inactive | inactive
CCCCCCCCCC(=O)OC | inactive | inactive | inactive | inactive | inactive | inactive | inactive | inactive | inactive | inactive
COC(=O)Nc1nc2ccc(S(=O)c3ccccc3)cc2[nH]1 (centres undefined) | inactive | 3.76 µM (active) and 3.06 µM (active) | inactive | inactive | inactive | inactive | inactive | inactive | inactive | inactive
Cc1cccc(C(=O)O)c1 | inactive | inactive | inactive | inactive | inactive | inactive | inactive | inactive | inactive | inactive
CC1=CCC(C(C)(C)O)CC1 (centres undefined) | inactive | inactive | inactive | inactive | inactive | inactive | inactive | inactive | inactive | inactive
CCOCCOCCO | inactive | inactive | inactive | inactive | inactive | inactive | inactive | inactive | inactive | inactive
C=CC(C)(CCC=C(C)C)OC(C)=O (centres undefined) | inactive | inactive | inactive | inactive | inactive | inactive | inactive | inactive | inactive | inactive
COc1cccc2c1C(=O)c1c(O)c3c(c(O)c1C2=O)C[C@@](O)(C(=O)CO)C[C@@H]3O[C@H]1C[C@H](N)[C@H](O)[C@H](C)O1 | inactive and 13.3 µM (active) and 12.2 µM (active) | inactive | inactive and 3.85 µM (active) | inactive | 2.37 µM (active) | inactive | 0.266 µM (active) | 13.7 µM (active) and 5.31 µM (active) |  | 
CCCCOCCOCCOCCO | inactive | inactive | inactive | inactive | inactive | inactive | inactive | inactive | inactive | inactive
OCCO | inactive | inactive | inactive | inactive | inactive | inactive | inactive | inactive | inactive | inactive
Cc1[nH]c(=O)c(C#N)cc1-c1ccncc1 | inactive | inactive | inactive | inactive | inactive | inactive | inactive | inactive | inactive | inactive
O=Cc1ccccc1O | inactive | inactive | inactive | inactive | inactive | inactive | inactive | inactive | inactive | 
O=[N+]([O-])c1ccc2c(c1)Cc1ccccc1-2 | inactive | inactive and 61.1 µM (active) | inactive | inactive | inactive | inactive | 61.1 µM (active) | inactive | inactive | inactive
